Compound activity as filed in PubChem.
D2 PAM-1 = potentiates the human D2 dopamine receptor allosterically; P14416; DiscoveRx D2 beta-arrestin cells, luminescence, 90 min; 100% = 57 uM dopamine signal; potentiation, % (concentration not given with the values); hit rate 0.23% among 360,000; AID 624464; in the data active means potentiation above about 50%; inconclusive means mostly about 30% to 49%
Target sequence (P14416 whole entry, looked up): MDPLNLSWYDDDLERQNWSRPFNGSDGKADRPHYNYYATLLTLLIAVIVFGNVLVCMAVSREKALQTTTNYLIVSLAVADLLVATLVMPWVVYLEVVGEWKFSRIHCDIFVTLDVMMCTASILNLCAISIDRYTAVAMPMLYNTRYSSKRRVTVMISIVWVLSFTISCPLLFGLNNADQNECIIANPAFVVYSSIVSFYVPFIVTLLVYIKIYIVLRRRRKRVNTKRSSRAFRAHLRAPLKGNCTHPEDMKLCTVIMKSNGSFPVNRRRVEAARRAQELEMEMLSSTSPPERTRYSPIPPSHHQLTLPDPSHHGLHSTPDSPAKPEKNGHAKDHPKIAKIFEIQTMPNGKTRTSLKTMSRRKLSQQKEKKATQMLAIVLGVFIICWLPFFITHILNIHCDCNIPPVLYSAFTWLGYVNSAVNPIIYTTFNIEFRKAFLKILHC
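PathHunter D2 cells, attached overnight at 37 deg C, received compound in DMSO plus dopamine at EC20 (50 nM final) for 90 min at 37 deg C. Beta-arrestin recruitment was read as luminescence after 1 h with detection reagent at ambient temperature.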
D2 antag = antagonizes the human D2 dopamine receptor | P14416 | HEK293 TREx D2 cells, calcium flux, dopamine EC80 | inhibition, % at 10 µM | hit rate 2% among 340,000 | AID 485344; in the data active means inhibition above about 30%; inactive means below that, where a call was filed; further: 0% is about no effect
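Calcium flux kinetic readout in an inducible HEK293 TREx D2 line plated overnight at 30 C. After 180 s compound exposure, an EC80 dopamine challenge follows with another 180 s kinetic read to detect antagonism.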
D2 PAM-2 = D2 dopamine receptor (human) potentiation | P14416 | HEK293 T-REx D2, calcium flux, EC20 dopamine potentiation | potentiation, % at 10 µM | hit rate 0.34% among 340,000 | AID 485347;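 active means potentiation over 3 SD above the plate norm, cut at about 30% in these data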; further: 0% is about no effect
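Primary screen. Calcium kinetics in induced HEK293 T-REx D2 cells: compound pre-addition 180 s, EC20 dopamine, 180 s more.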
D2 ag-1 = activates the human D2 dopamine receptor; AID 485358; P14416; HEK293 T-REx D2 cells, calcium flux agonist mode; activation, % at 2 µM; hit rate 0.53% among 340,000;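 active means activation over 3 SD above normal in the single-dose calcium agonist read, cut at about 30% in these data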; further: 0% is about no effect
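Agonism scored from kinetic calcium signal (1 read/sec, 180 s) following compound pin transfer, after a 10 s baseline. Cells: HEK293 Trex line expressing inducible D2 receptor coupled to calcium, dye-loaded after overnight culture at 30 C.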
D2 ag-2 = human D2 receptor agonism in beta-arrestin assay; AID 624465; DiscoveRx PathHunter D2 beta-arrestin, luminescence, 90 min; 100% = 57 uM dopamine signal; activation, % (concentration not given with the values); hit rate 0.084% among 360,000; P14416; in the data active means activation above about 40%; inconclusive means between about 15% and that limit
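Agonist mode: compounds alone added to overnight-plated D2 PathHunter cells for 90 min at 37 C, with 57 uM final dopamine (EC100) defining full response. Beta-arrestin recruitment detected by chemiluminescent reagent, read after 1 h at ambient temperature.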
* hit, by the source's call; u = inconclusive; x = no result shown. The list is not random: actives were taken first. Their share in the collection is about 2.4%.

SMILES	D2 PAM-1	D2 antag	D2 PAM-2	D2 ag-1	D2 ag-2
COc1ccc(S(=O)(=O)Nc2ccc(N3CCOCC3)cc2)cc1[N+](=O)[O-]	4	2	1	-1	2
O=C(c1cc(COc2c(F)cccc2F)on1)N1CCC(c2ccccc2F)C1 (centres undefined)	-3	-6	-11	1	-5
CCC(=O)N1CCc2cc(S(=O)(=O)CCC(=O)NC3CCCCC3)ccc21	-5	-2	5	1	0
Cc1nn2c(NCc3ccccn3)c3c(nc2c1-c1ccccc1)CCC3	-12	40*	-11	2	-6
C=Cc1ccc(CN2C(=O)N(c3ccc(CC)cc3)S(=O)(=O)c3ccccc32)cc1	x	x	x	0	x
O=C(COc1ccc(Br)cc1)NCCNC(=O)c1ccncc1	-16	47*	-11	0	-8
COc1ccc2c3c(cccc13)C(=O)CC2	-8	-15	-11	49*	-4
O=C(CN1CCC(O)(c2cccc(F)c2)CC1)NCCc1c[nH]c2ccccc12	-24	45*	-18	-1	-4
Cc1ccc(N/C(N)=N/c2nc3c(c(=O)[nH]2)CCCC3)c(C)c1	-7	-10	-1	-1	3
COc1ccc(C(c2nnnn2C2CCCCC2)N2CCN(c3ccc(OC)cc3)CC2)cc1 (centres undefined)	-21	-8	3	0	-4
COCCn1nnnc1CN1CCC(Cc2ccccc2)CC1	-16	2	38*	1	-1
CN1CCN(c2ccccc2NC(=O)COc2ccccc2)CC1	-12	-22	-4	0	0
Cc1cccn2c(=O)c3cc(C(=O)N4CC(C)CC(C)C4)sc3nc12 (centres undefined)	-4	-3	38*	2	-4
COc1ccc(NC2=NC3(CCCCC3)N=C(N)N2)cc1	-27	-22	18	0	-2
Cc1ccc(C2=NN(CC(=O)NCCc3ccc(Cl)cc3)C(=O)CC2)cc1	x	x	x	-2	x
CCCNS(=O)(=O)c1ccc(OCC(=O)NCCCOC)cc1	-3	30*	-14	1	1
Cc1ccc(C(=O)Nc2cccc(C(F)(F)F)c2)cc1Nc1cnccn1	-29	59*	0	0	-2
CC(=O)c1c(C)[nH]c(C(=O)Nc2nc(-c3ccc(Cl)cc3)cs2)c1C	0	-9	11	-3	2
Cc1ccc(N2CC(NC(=O)Cc3ccc(F)cc3)CC2=O)cc1C (centres undefined)	x	x	-5	1	x
CC(=O)Nc1ccc2c(c1)nc(CN1CCCC1)n2C	-21	10	-1	0	0
O=C(CN1CCCC1)N1c2ccccc2Sc2ccc(Cl)cc21	-6	10	-6	0	4
Cc1cc2nc3c(=O)n(CCc4ccccc4)c(=O)[nH]c3nc2cc1N	18	-13	-8	95*	8
CN1CCN(C2=CC3=CC(=C(C#N)C#N)CCC3CC2)CC1 (centres undefined)	6	49*	19	173*	4
CN1CCC(OC(c2ccccc2)c2ccccc2)CC1	-25	-17	-22	-2	-3
O=C(CCCCCn1c(=O)[nH]c2ccsc2c1=O)N1CCCCC1	-7	9	6	-1	-3
SMILES	D2 PAM-1	D2 antag	D2 PAM-2	D2 ag-1	D2 ag-2
C[C@H](NC(=O)c1nc[nH]c1C(=O)N[C@@H](C)c1ccccc1)c1ccccc1	-4	-3	19	0	-2
CCCN1CCC(N(CCc2ccccc2)Cc2ccccc2)CC1	-4	39*	-16	-1	5
ClCc1csc(-c2ccc(Cl)cc2)n1	-10	29	-12	0	-7
CCN1CCN(CCC(=O)Nc2ccc3c(c2)OCO3)CC1	-4	0	-7	0	2
CS(=O)(=O)c1nc(-c2ccc(Br)cc2)cc(-c2ccccc2)c1C#N	0	41*	-3	1	-2
CNC(=O)c1ccccc1NC(=O)c1ccco1	8	-3	34*	-1	-4
COc1ccc(N/C(N)=N/c2nc(C)cc(C)n2)cc1	-5	x	x	x	-2
C/C(=N/Nc1ccc(C(=O)O)cc1)c1ccc(O)c(O)c1O	85*	-6	0	0	u
Cc1cc(=O)[nH]c(Nc2c(C)n(C)n(-c3ccccc3)c2=O)n1	3	23	-5	1	-2
Nc1ccc2c(c1)Cc1cc([N+](=O)[O-])ccc1-2	-12	13	-8	47*	-7
Cc1cc2c(cc1S(=O)(=O)N1CCN(c3cccc(C)c3C)CC1)OCC(=O)N2	1	50*	-3	1	1
COc1ccccc1OCCCCN1CCCCC1	-6	x	-19	x	2
CCN1CCN(c2cc(C)c3cc(NC(=O)/C=C/c4cccc(Cl)c4)ccc3n2)CC1	x	x	23	0	x
N#Cc1cc(NCC2CCCO2)c([N+](=O)[O-])cc1C#N (centres undefined)	50*	-4	4	1	6
C(/C=C/c1ccccc1)=N/N1CCN(c2ccccc2)CC1	-8	-25	9	1	-1
COc1ccc(OC)c(NC(=O)C2CC(=O)n3ncnc3N2)c1 (centres undefined)	-8	8	33*	1	0
CCCCCCn1c(-c2ccco2)nc2oc3cc(OC)ccc3c(=O)c2c1=O	-9	-4	30*	-1	-1
CCOc1ccc(CNC(=O)c2cc3c(=O)n(Cc4cccs4)ccc3nc2C)cc1	x	x	-22	-1	x
O=C(Nc1ccc(S(=O)(=O)N2CCCC2)cc1)c1ccc(CN2CCOCC2)cc1	-3	-6	13	2	-1
CCn1c2ccccc2c2cc(CNCc3ccc(OC)cc3OC)ccc21	-3	35*	-28	8	3
CCc1cccc(CC)c1NC(=O)C(Cc1ccccc1)NS(=O)(=O)c1cccc2nsnc12 (centres undefined)	x	x	-9	0	x
CCCN1C(=O)c2[nH]nc(-c3ccccc3O)c2C1c1cccc(OCc2ccccc2)c1 (centres undefined)	x	x	0	-1	x
NS(=O)(=O)c1ccc(N2CCN(C(=O)C3COc4ccccc4O3)CC2)nc1 (centres undefined)	7	35*	1	-1	-1
CCOC(=O)C1CCCN(C(=O)c2cc3c(=O)n4ccccc4nc3s2)C1 (centres undefined)	-30	2	44*	1	-5
CC(NC(=O)C1CCN(C(=O)c2ccc(F)cc2)CC1)c1ccc(-n2ccnc2)cc1 (centres undefined)	-8	31*	9	2	6
O=C(c1ccco1)N1CCN(C(c2cccs2)c2nnnn2C2CCCC2)CC1 (centres undefined)	-8	7	-6	0	1
CCOc1ccccc1CNC(=O)CSc1n[nH]c(-c2ccccc2Cl)n1	x	x	-8	0	x
